Laboratory results reported in the supplement of paper PMC11732987, “Enantioselective OTUD7B fragment discovery through chemoproteomics screening and high-throughput optimisation” (Communications Chemistry, 2025).

Key:
Assay in all cases: log2 ratio of Biotin-Ahx-Ub-VS probe labelling (fragment/DMSO); higher = less target engagement (more negative = stronger competition), active = hit call of the paper (q ≤ 0.05, log2 ratio ≤ -1)
Conditions in all cases: compound concentration: 200 uM; treatment time: 3 h
USP19 = biological target: T1, USP19 (UniProt O94966)
T1 sequence (whole entry): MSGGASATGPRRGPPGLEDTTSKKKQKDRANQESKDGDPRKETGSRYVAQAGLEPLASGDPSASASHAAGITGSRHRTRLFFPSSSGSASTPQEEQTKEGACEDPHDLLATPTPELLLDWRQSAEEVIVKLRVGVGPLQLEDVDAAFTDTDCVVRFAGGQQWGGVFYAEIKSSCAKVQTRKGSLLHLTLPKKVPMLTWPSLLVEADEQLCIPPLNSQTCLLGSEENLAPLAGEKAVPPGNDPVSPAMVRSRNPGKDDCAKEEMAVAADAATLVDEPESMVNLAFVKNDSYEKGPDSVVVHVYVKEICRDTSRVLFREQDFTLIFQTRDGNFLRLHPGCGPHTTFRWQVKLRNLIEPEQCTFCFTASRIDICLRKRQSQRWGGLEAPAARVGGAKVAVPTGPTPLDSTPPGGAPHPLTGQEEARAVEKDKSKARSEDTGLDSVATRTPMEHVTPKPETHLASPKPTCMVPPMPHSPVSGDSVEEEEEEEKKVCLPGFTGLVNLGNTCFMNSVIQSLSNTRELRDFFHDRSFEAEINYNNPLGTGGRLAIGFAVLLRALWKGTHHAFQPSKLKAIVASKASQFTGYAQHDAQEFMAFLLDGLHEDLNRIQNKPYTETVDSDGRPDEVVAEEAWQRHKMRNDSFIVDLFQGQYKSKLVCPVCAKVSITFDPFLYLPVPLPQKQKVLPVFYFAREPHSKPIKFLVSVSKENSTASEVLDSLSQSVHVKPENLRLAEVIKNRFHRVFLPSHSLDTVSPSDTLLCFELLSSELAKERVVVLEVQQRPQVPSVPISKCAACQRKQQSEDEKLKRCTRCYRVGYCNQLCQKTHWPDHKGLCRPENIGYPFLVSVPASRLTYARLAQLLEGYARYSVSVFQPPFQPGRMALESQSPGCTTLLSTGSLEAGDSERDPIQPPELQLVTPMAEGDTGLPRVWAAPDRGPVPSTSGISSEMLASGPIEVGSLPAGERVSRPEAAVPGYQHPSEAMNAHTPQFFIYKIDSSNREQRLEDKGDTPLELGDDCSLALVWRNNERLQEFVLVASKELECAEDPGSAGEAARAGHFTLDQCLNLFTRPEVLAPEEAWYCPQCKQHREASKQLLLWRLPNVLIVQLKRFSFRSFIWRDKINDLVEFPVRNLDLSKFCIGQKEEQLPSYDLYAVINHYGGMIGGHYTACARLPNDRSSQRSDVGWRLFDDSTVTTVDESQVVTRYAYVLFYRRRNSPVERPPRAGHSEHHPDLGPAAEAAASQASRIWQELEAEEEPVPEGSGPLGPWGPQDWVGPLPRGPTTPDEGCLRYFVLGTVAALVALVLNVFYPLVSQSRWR
How it was run: (§1)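 Triplicate samples of HEK293T lysate, 495 µg each, received fragment at 200 µM or vehicle for 3 h, followed by Biotin-Ahx-Ub-VS (0.5 µM final) for 1 h. After NeutrAvidin enrichment of labelled DUBs and LysC/trypsin digestion, peptides were run by diaPASEF LC-MS/MS. The values are average log2 fragment/vehicle ratios from global-median-normalised Spectronaut label-free quantities, tested by unpaired t-test on proteins having ≥2 unique peptides.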

USP22 = biological target: T2, USP22 (UniProt Q9UPT9)
T2 sequence (whole entry): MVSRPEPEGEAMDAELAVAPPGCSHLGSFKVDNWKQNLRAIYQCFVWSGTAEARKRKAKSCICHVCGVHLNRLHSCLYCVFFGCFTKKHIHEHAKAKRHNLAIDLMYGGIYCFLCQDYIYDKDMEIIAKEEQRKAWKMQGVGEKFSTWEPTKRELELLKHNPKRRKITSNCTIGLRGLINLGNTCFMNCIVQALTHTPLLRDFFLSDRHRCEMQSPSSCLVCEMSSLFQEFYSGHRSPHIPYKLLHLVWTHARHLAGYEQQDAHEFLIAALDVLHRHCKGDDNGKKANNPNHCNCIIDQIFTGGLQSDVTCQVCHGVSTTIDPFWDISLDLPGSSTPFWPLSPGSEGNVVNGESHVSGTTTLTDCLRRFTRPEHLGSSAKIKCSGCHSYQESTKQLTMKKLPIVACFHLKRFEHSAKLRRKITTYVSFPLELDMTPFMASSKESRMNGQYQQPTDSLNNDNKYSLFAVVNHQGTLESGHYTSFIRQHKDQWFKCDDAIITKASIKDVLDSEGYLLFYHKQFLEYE
How it was run: as §1

USP24 = USP24 (UniProt Q9UPU5)
Chain of USP24 (Q9UPU5 whole entry): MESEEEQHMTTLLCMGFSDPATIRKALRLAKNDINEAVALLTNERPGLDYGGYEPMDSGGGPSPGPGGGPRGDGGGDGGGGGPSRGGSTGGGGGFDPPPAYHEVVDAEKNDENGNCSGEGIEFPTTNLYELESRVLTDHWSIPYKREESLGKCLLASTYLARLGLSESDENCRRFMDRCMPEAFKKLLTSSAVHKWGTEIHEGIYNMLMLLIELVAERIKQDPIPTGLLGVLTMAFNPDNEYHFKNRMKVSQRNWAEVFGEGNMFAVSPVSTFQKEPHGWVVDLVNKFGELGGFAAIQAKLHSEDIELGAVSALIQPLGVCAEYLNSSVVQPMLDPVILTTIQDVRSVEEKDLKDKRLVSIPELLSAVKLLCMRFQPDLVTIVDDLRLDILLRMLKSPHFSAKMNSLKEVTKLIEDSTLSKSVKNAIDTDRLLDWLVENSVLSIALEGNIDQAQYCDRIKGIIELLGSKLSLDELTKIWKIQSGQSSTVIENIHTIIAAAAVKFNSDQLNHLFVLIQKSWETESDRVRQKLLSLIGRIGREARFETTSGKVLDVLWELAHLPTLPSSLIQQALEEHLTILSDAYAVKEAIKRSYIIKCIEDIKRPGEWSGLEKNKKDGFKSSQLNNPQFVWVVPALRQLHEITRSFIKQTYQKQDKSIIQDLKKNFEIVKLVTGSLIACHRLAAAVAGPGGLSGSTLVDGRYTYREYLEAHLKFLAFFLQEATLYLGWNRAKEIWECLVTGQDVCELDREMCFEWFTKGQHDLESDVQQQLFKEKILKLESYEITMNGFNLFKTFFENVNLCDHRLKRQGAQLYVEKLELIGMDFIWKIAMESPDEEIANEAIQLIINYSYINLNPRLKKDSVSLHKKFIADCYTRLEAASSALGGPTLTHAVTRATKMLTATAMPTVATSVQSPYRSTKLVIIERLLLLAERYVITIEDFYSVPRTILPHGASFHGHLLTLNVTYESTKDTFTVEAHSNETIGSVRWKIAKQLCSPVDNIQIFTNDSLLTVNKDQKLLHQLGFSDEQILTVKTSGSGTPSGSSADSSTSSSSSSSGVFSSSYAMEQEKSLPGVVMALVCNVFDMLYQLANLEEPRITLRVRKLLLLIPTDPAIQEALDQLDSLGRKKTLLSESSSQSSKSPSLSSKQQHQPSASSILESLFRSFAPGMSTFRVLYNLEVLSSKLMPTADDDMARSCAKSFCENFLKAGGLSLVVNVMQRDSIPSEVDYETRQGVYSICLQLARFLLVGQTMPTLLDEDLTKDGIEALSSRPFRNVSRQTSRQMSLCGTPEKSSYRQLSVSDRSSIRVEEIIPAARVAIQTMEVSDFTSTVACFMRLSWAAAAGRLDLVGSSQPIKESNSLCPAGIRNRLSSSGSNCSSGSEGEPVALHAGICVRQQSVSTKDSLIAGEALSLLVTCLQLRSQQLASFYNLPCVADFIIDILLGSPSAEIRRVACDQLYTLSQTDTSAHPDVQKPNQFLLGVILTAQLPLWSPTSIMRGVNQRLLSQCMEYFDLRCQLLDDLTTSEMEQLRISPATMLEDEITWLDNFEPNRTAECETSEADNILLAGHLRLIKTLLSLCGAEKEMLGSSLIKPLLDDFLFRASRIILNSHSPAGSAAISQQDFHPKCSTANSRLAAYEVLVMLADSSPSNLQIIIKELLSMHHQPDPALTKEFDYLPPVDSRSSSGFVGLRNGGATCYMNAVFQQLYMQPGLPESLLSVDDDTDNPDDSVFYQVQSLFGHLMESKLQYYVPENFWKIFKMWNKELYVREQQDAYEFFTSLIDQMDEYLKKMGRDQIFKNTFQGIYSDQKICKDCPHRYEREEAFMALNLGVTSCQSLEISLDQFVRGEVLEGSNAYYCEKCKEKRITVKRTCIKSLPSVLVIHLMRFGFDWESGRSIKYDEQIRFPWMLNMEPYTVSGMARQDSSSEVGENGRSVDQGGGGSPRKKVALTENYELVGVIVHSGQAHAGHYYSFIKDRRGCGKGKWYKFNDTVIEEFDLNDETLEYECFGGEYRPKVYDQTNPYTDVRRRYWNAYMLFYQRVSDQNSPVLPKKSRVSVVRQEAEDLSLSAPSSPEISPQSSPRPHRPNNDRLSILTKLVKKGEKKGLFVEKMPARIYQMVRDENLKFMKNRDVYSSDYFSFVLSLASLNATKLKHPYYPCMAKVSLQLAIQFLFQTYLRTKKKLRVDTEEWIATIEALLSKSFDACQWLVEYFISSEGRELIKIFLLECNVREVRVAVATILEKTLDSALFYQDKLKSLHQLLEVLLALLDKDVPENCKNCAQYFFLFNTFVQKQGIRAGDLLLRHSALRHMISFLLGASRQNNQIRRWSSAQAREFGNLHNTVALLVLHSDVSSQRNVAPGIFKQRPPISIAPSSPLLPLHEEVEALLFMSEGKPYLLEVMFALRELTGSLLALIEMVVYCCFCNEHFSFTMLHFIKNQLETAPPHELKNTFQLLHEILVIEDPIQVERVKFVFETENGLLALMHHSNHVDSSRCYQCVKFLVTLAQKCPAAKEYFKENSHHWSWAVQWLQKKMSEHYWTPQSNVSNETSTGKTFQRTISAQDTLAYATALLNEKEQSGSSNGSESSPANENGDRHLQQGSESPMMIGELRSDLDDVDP
How it was run: as §1

USP25 = biological target: T3, USP25 (UniProt Q9UHP3)
T3 sequence (whole entry): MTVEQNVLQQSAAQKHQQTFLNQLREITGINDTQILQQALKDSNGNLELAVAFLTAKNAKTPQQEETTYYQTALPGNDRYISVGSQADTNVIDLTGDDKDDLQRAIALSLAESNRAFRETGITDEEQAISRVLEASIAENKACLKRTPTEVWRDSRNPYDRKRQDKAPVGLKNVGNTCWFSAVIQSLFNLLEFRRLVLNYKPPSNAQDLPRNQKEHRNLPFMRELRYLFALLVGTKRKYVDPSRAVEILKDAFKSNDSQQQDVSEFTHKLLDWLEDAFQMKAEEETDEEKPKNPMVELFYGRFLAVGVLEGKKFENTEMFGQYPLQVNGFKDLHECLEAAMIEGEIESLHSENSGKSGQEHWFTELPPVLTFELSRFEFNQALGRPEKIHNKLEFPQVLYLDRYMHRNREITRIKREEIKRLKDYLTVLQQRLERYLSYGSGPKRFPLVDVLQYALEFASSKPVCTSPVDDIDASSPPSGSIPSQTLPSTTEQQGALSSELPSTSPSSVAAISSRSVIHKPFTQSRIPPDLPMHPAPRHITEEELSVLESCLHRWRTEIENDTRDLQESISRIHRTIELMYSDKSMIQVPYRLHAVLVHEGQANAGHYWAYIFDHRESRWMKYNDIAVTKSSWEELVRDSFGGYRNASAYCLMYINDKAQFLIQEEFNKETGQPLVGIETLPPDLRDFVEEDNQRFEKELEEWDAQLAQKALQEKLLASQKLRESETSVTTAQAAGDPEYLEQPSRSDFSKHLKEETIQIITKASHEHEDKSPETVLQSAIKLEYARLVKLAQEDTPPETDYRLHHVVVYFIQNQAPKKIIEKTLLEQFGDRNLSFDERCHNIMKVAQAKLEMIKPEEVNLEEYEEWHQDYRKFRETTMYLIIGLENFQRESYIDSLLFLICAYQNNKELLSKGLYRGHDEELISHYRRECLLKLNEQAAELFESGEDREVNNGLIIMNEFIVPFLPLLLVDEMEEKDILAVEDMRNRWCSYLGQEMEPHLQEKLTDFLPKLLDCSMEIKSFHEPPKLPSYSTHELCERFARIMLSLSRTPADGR
How it was run: as §1

USP28 = biological target: T4, USP28 (UniProt Q96RU2)
T4 sequence (whole entry): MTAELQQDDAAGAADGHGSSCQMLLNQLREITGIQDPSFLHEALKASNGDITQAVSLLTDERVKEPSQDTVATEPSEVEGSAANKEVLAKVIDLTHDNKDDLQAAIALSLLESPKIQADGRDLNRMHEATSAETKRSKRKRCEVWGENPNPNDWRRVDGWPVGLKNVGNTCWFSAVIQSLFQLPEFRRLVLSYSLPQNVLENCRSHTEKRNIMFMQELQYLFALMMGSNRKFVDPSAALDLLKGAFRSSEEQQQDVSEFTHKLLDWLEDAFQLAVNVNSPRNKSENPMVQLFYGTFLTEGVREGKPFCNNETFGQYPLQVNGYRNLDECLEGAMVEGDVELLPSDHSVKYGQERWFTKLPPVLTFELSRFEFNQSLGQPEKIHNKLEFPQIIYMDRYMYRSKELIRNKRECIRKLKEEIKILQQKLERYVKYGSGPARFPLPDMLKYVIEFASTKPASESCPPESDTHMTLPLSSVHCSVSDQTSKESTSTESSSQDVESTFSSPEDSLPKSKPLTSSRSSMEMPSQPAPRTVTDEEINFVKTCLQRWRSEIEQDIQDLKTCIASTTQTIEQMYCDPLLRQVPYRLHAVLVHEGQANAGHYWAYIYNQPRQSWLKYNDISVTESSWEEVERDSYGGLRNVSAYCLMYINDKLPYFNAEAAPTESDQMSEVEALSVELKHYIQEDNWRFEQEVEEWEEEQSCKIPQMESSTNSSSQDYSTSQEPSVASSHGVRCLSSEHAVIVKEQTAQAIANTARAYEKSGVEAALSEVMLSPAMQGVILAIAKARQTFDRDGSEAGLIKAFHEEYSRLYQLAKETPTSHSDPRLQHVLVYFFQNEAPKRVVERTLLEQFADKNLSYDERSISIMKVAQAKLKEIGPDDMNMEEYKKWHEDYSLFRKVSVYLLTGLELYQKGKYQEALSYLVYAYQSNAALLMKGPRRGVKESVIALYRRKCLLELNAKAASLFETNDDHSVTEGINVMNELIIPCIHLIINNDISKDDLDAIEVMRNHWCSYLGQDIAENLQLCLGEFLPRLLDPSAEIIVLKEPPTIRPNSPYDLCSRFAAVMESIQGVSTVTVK
How it was run: as §1

Measured: log2 ratio of Biotin-Ahx-Ub-VS probe labelling

Cl.O=C(CCl)N1CCCC(c2ncc[nH]2)C1 (stereo not given)
inactive: USP19 -0.0532 | USP22 0.0588 | USP24 -0.108 | USP25 -0.511 | USP28 -0.212
